Assay results published in PubChem BioAssay (EPA / NIEHS).
Activity calls are given as the source filed them. The calls were made as follows: active = hit-call score of the fitted dose curve at least 0.9, where 1 is the maximum; inactive = score below 0.9.

Assay: ATG_FoxO_CIS: Attagene CIS-FACTORIAL HepG2 Assay for human Forkhead box O (FoxO) (AID 2282943)
Details: HepG2 Attagene cis-reporter, FoxO element, mRNA; actives raise or lower the signal
Description: ATG_CIS is a cell-based, multiplexed-readout assay that uses HepG2, a human liver cell line, with measurements taken at 24 hours after chemical dosing in a 24-well plate.ATG_FoxO_CIS is one of 52 assay component(s) measured or calculated from the ATG_CIS assay. It is designed to make measurements of mRNA induction, a form of inducible reporter, as detected with fluorescence intensity signals by Reverse transcription polymerase chain reaction (RT-PCR) and Capillary electrophoresis technology.Data from the assay component ATG_FoxO_CIS was analyzed into 1 assay endpoint. This assay endpoint, ATG_FoxO_CIS, was analyzed with bidirectional fitting relative to DMSO as the negative control and baseline of activity. Using a type of inducible reporter, measures of mRNA for gain or loss-of-signal activity can be used to understand the reporter gene at the transcription factor-level as they relate to the gene FOXO1 and FOXO3. Furthermore, this assay endpoint can be referred to as a primary readout, because this assay has produced multiple assay endpoints where this one serves a reporter gene function. To generalize the intended target to other relatable targets, this assay endpoint is annotated to the dna binding intended target family, where the subfamily is forkhead box protein.
Human liver HepG2 cells are transiently transfected with multiple reporter transcription units (MRTUs) in 6-well plates using FuGene 6 reagent (Roche; 3 ml FuGene/1 mg DNA). The MRTU constructs are regulated by a cis-regulating element (promoter). […] A major difference between the CIS and TRANS system is that in CIS activities of endogenous TFs are measured, whereas the TRANS assay evaluates changes in activities of exogenous, chimeric NR-Gal4 proteins. […] At the end of 24 hour incubation, total RNA was isolated using TriZol reagent (Invitrogen). The isolated RNA is then reverse-transcribed using oligo(dT) primer and Mo-MLV reverse transcriptase (Invitrogen) with DNAse I (Ambion) treatment for 30 min. The one-tenth of the produced cDNA was amplified by PCR using Taq DNA polymerase (Invitrogen) and two reporter sequence-specific primers. The PCR products were fluorescently labeled by primer extension with 6-arboxyfluorescein (6-FAM) 5'-labeled reporter sequence-specific primer (2 min at 95 C, 20 s at 68 C and 10 min at 72 C) and these products were digested with 5U of HpaI (New England Biolabs) for 2h at 37 C. The fragments were purified using Qiaquick PCR columns (Qiagen), analyzed on an ABI 3130xL genetic analyzer (Applied Biosystems) with peak positions identified by using a set of X-rhodamine (ROX)-labeled MapMarker1000 molecular weight standards (BioVentures). The raw capillary electrophoresis data was processed using Attagraph software (Attagene).
With `CC(C)C1CCC(O)CC1` (stereo not given) the outcome was “inactive”.
For `CCCc1c(OCCCOc2ccc(OCC(=O)O)cc2)ccc(C(C)=O)c1O`, the outcome was “inactive”.
With `CC(C)(CO)[N+](=O)[O-]` the outcome was “inactive”.
For `CCCCCC(CO)CCC` (stereo not given), the outcome was “inactive”.
With `CCCc1ccccc1O` the outcome was “inactive”.
In the case of `C=CC(C)(O)CCC=C(C)CCC=C(C)C` (stereo not given), the outcome is reported as “inactive”.
With `NNc1nc(-c2ccc(N)cc2)cs1` the outcome was “inactive”.
With `CC1=CCC(O)(C(C)C)CC1` (stereo not given) the outcome was “inactive”.
For `O=C1CCCCCCCCCCOCCCCO1`, the outcome was “inactive”.
With `CC(C)=CCC[C@H](C)CC=O` the outcome was “inactive”.
With `O=C(O)c1ccc([N+](=O)[O-])cc1` the outcome was “inactive”.
In the case of `Cc1ccccc1C=O`, the outcome is reported as “inactive”.
In the case of `CCCCCCOC(=O)CCCCC`, the outcome is reported as “inactive”.
For `O=C(O)CCCCCCCCCCC(=O)O`, the outcome was “inactive”.
For `Cc1ccc(C(=O)O)o1`, the outcome was “inactive”.
With `Clc1sc(Cl)c(Cl)c1Cl` the outcome was “inactive”.
In the case of `COc1ccc(O)cc1`, the outcome is reported as “inactive”.
With `C[C@H]1C[C@@H]2[C@H]([C@@H](O)C[C@@]3(C)[C@H]2CC[C@]3(O)C(=O)CO)[C@@]2(C)C=CC(=O)C=C12` the outcome was “inactive”.
With `CC1(C)CCC(C)(C)c2cc(C(=O)Nc3ccc(C(=O)O)cc3)ccc21` the outcome was “inactive”.
With `CCOc1ccccc1OCC` the outcome was “inactive”.
In the case of `O=[N+]([O-])c1ccc(Nc2ccc(Nc3ccccc3)c(S(=O)(=O)O)c2)c([N+](=O)[O-])c1`, the outcome is reported as “inactive”.
With `C=C(C)C(=O)NCCCN(C)C` the outcome was “inactive”.
With `C/C=C(\C)C(=O)OCc1ccccc1` the outcome was “inactive”.
In the case of `CCC(=O)OCc1ccccc1`, the outcome is reported as “inactive”.
In the case of `O=C(O)CCCCCCCC(=O)O`, the outcome is reported as “inactive”.
With `N#Cc1ccc(CC(=NNC(=O)Nc2ccc(OC(F)(F)F)cc2)c2cccc(C(F)(F)F)c2)cc1` the outcome was “inactive”.
With `Cc1cccc(C)c1[N+](=O)[O-]` the outcome was “inactive”.
For `OCc1cccnc1`, the outcome was “inactive”.
For `CN1[C@@H]2CC(OC(=O)[C@H](CO)c3ccccc3)C[C@H]1[C@@H]1O[C@@H]12` (stereo not given in full), the outcome was “inactive”.
In the case of `Nc1cc([N+](=O)[O-])ccc1O`, the outcome is reported as “inactive”.
In the case of `CN1Cc2c(N)cccc2C(c2ccccc2)C1` (stereo not given), the outcome is reported as “inactive”.
In the case of `O=Nc1ccc(Nc2ccccc2)cc1`, the outcome is reported as “inactive”.
In the case of `CCCC/C=C\CCCCCCCCCC=O`, the outcome is reported as “inactive”.
With `C=CC(=O)OCC(O)COc1ccccc1` (stereo not given) the AC50 was 25.2 µM (active).
With `CNCCO` the outcome was “inactive”.
For `C=CC(=O)NCOCC(C)C`, the outcome was “inactive”.
In the case of `CC(CCO)CCCC(C)(C)O` (stereo not given), the outcome is reported as “inactive”.
For `O=c1oc(=O)c2cc3c(=O)oc(=O)c3cc12`, the outcome was “inactive”.
In the case of `CSc1nnc(C(C)(C)C)c(=O)[nH]1`, the outcome is reported as “inactive”.
In the case of `CCC(=O)OCCC(C)CCC=C(C)C` (stereo not given), the outcome is reported as “inactive”.
